Screening results from PubChem BioAssay.
Shown are actives, neighbours in structure and some others; about 19% of the full set was active somewhere.
IL1B secr inh – inflammasome signaling inhibition, IL-1 beta readout; THP-1 LPS/ATP IL-1B secretion, AlphaLISA, 16 h; stronger effect = lower value; activity change, % at 57.5 µM; 360,000 tested, 4.7% active; AID 743279; in the data active means activity change below about -50%; inconclusive means mostly about -30% to -49%
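Secreted IL-1B measured by AlphaLISA bead assay after 16 h compound exposure of THP-1 cells; compounds (final up to 57.5 uM) added 1 h before LPS (250 ng/mL) and ATP (1.25 mM) stimulation; lower signal means less secretion.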
DT40 TDP1 no CPT – qHTS for Inhibitors of human tyrosyl-DNA phosphodiesterase 1 (TDP1): qHTS in cells in absence of CPT | DT40 Tdp1-/- hTDP1 cells, no CPT, ATP luminescence, 48 h | Potency, µM (top dose mostly 46.2 µM), for the others: top-dose activity change, negative = growth inhibition, most hits filed as inhibitors | 420,000 tested, 15% active | AID 686978, 2013; further: potency means the concentration at half of the fitted maximal effect; nearly all actives have a fitted effect of over 55% in size
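DT40 Tdp1-/-;hTDP1 cells, no CPT (DMSO vehicle only), 400 cells/well; compounds pin-transferred; ≥48 hr, 37 °C; CellTiter-Glo 30 min RT dark, luminescence read.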
HT1080-NT tox – kills 2HG-producing HT-1080-NT fibrosarcoma cells | HT-1080-NT fibrosarcoma viability, CellTiter-Glo ATP luminescence, 48 h | Potency, µM (series often up to 46.1 µM), inactives show at the top dose activity, negative = less viability, most hits filed as cytotoxic | 360,000 tested, 1.6% active | AID 686970;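 further: NT is the 2HG producing partner of a matched IDH1 knockdown line; potency means the concentration at half of the fitted maximal effect; 0% = DMSO-treated cells and -100% = media-only wells without cells; nearly all actives have a fitted effect of over 55% in size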
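750 cells/well, RPMI + 5% FBS; 2 h settle, compound pin-transfer, 48 h at 37 degrees C. CellTiter-Glo 10 min RT, luminescence. Normalized to DMSO and media-only wells.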
TDP1 cell CPT – growth inhibition of DT40 Tdp1-/-;hTDP1 cells with camptothecin (screen for TDP1 inhibitors); chicken DT40 Tdp1-/-;hTDP1 cells + 20 nM CPT, ATP luminescence, 48 h; Potency, µM (highest dose often 46.2 µM), inactives show at the top dose activity change, negative = growth inhibition, usual class: inhibitors; 420,000 tested, 12% active; AID 686979; further: potency means the concentration at half of the fitted maximal effect; nearly all actives have a fitted effect of over 55% in size
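Cell growth measured by CellTiter-Glo luminescence after a minimum 48 h, 37 C compound exposure with 20 nM CPT in Tdp1-knockout DT40 cells stably expressing hTDP1, seeded 400/well; qHTS titration format.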
HT1080 IDH1KD tx – kills HT-1080 cells with IDH1 knockdown; AID 686971; HT-1080 IDH1 knockdown viability, ATP luminescence, 48 h; 360,000 tested, 2% active; Potency, µM (series often up to 46.1 µM), without a hit: at the highest dose activity, negative = toxicity, hits mostly cytotoxic;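 further: potency means the concentration at half of the fitted maximal effect; 0% = DMSO wells and -100% = cell-free medium wells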
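Luminescent ATP read-out (CellTiter-Glo, 10 min at room temperature) after 48 h compound exposure at 37 °C gave viability of IDH1-knockdown HT-1080 cells. Activity was normalised to DMSO and cell-free wells, then fitted as concentration-response curves.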
Starred values were filed as active, the others as inactive; i = inactive; ? = inconclusive; / = no result given; [ ] = dose if it differs, or a comment. Unless noted, the call rests on the fitted dose curve; in most records, active means well fitted curve in the direction sought with a large enough effect; inconclusive means small, poorly fitted or top-dose-only effect, or another doubt; inactive means no such curve, though single readings can be large; an effect the other way counts as inactive or inconclusive. Unless noted, on the % scale 0 is the no-effect control and ±100 the full control effect.

SMILES	IL1B secr inh	DT40 TDP1 no CPT	HT1080-NT tox	TDP1 cell CPT	HT1080 IDH1KD tx
CCc1ccccc1Nc1nn2c(=O)c3ccc(C(=O)NCc4cccs4)cc3nc2s1	/	21µM*	/	?	/
CC(C)C[C@H](NC(=O)OC(C)(C)C)c1nnc(SCc2ccccc2)o1	-19	23µM*	-8%	?	-22%
Cc1nn(Cc2ccccc2Cl)c(C)c1C(=O)NC1=NCCS1	10	-15%	-11%	0%	-11%
O=[N+]([O-])c1cccnc1N1CCCCC1	8	5%	2%	-2%	4%
COc1cc(NC(=O)/C=C/c2ccccc2)c(C(=O)O)cc1OC	-4	?	-4%	?	5%
COc1cc(OC)cc(C(=O)Nc2ccc3nc4n(c(=O)c3c2)CCCC4)c1	-1	?	-14%	-17%	0%
O=C(Nc1ccccc1[N+](=O)[O-])c1cccc(N2C(=O)CCC2=O)c1	i	2%	-6%	8%	-5%
CC(C)c1ccc(NC(=O)c2cn(C3CCCC3)c(=O)c3c2c2ccccc2n3C)cc1	/	-27%	/	-26%	/
Cc1ccc(S(=O)(=O)n2ccc3c(OCCOCCNCc4ccc(F)cc4)cccc32)cc1	-88*	18µM*	16µM*	?	21µM*
CCOCN(C(=O)Cn1c(CC(C)C)nc2ccccc21)c1c(C)cccc1CC	/	23µM*	/	?	/
COc1ccc(C)cc1NC(=O)Cn1c(=O)oc2cc(S(=O)(=O)N3CCCCC3)ccc21	/	15µM*	/	?	/
CCc1ccc(NC(=O)C2CCN(S(=O)(=O)c3c(C)noc3/C=C\c3ccc(OC)cc3)CC2)cc1	/	5.2µM*	/	8.2µM*	/
Cc1cc(N/N=C/c2cccc(Cl)c2)nc(-n2nc(C)cc2C)n1	8	0.82µM*	?	0.58µM*	?
O=C(CCN1C(=O)/C(=C/c2ccccc2F)SC1=S)N[C@@H](CO)Cc1ccccc1	-99*	16µM*	-1%	?	?
CC(C)c1ccc(C(=O)Nc2ccc(CN3CCOCC3)cc2)cc1	-55*	?	0%	?	-18%
CCOC(=O)Cn1c(=O)oc2cc(S(=O)(=O)Nc3cccc(C)c3)ccc21	3	-27%	1%	-24%	-6%
O=C1NN(c2ccccc2)C(=O)/C1=C/c1coc2ccccc2c1=O	-11	?	1%	?	-2%
CCCc1nc2ccc(C)cn2c1Cc1ccsc1	36	9.2µM*	8%	13µM*	-2%
O=C(c1ccc([N+](=O)[O-])cc1)N(Cc1ccccc1)c1ccccn1	-9	-17%	5%	20%	3%
O=C(C[C@@H]1C[C@H]2c3cc(NC(=O)NC4CCCCC4)ccc3O[C@H]2[C@H](CO)O1)NC1CCCCC1	?	15µM*	-5%	?	-9%
COc1ccc(-n2c(=O)c(-c3ccc(F)cc3)nc3cnc(N4CCOCC4)nc32)cc1	/	4%	/	11%	/
CS(=O)(=O)c1ccc2nc(NC(=O)Cc3ccccc3)sc2c1	-3	-28%	0%	-22%	0%
CC(C)(C)NC(=O)NC(=O)COc1ccc(Br)cc1Br	-6	-30%	?	-26%	-26%
COc1ccc(C)c2sc(NC(=O)c3ccc(S(=O)(=O)N4CCCCC4)cc3)nc12	/	-2%	/	-26%	/
COc1cccc(-n2c(C)nc3c(cnn3-c3ccc(Cl)cc3)c2=O)c1	-20	7.3µM*	8%	8.2µM*	-2%
SMILES	IL1B secr inh	DT40 TDP1 no CPT	HT1080-NT tox	TDP1 cell CPT	HT1080 IDH1KD tx
CCCSc1nc(=S)n(Cc2ccccc2)c(C)c1C(C)=O	-3	23µM*	-8%	-20%	-9%
COc1ccc(/C=C2\SC(=S)N(CCCC(=O)N3CCCCC3CCO)C2=O)cc1 (stereo not drawn)	-9	?	0%	?	-12%
CN1CCN(c2ccc(CNC(=O)c3ccc(-c4ccc(F)c(F)c4)c4ccoc34)cc2)CC1	-18	18µM*	-23%	?	-23%
Cc1ccc(CNS(=O)(=O)c2ccc3c(c2)NC(=O)CS3)cc1	20	15µM*	-5%	?	0%
CC1(C(=O)N(CC(=O)NC2CCCC2)Cc2ccco2)CC(=O)N=C2C=CC=CN21 (stereo not drawn)	7	11%	3%	0%	7%
COC(=O)[C@H](CCSC)NC(=O)Nc1ccc(S(N)(=O)=O)cc1	?	22%	-2%	6%	15%
Cc1ccc(Nc2c(-c3ccc(N4CCOCC4)cc3)nc3ncccn23)cc1C	?	?	0%	?	6%
CC1CCC(C(C)C)C(OC(=O)COC(=O)c2cc(O)ccc2N)C1 (stereo not drawn)	-80*	?	?	?	?
COc1ccc([C@H]2N[C@]3(CCCN(Cc4ccc(Br)cc4)C3=O)[C@H]3C(=O)N(Cc4ccccc4)C(=O)[C@@H]23)cc1	-12	15µM*	-20%	?	-22%
CSc1ccc(-c2ccc(C(=O)NCC3CCCO3)c(N3CCC(O)CC3)n2)cc1 (stereo not drawn)	/	-13%	/	-4%[9.04 µM]	/
Cc1ccc(NC(=O)NC(=O)N(C(C)C)S(=O)(=O)c2ccc(C)cc2)cc1	16	21%	6%	-2%	21%
O=C(Nc1nc2ccccc2s1)c1cccc(S(=O)(=O)N2CCc3ccccc32)c1	25	10µM*	?	-23%	-25%
CCCCOc1ccc(OC(=O)Nc2cc(Cl)ccc2OC)cc1	0	15µM*	-17%	18µM*	-17%
Cc1ccc(OCC(=O)Nc2cc(C(=O)O)cc(C(=O)O)c2)cc1C	25	?	11%	6.5µM*	5%
COc1cccc(NC(=O)c2ccc(CN3CCc4ccccc4C3)cc2)c1	?	?	-10%	16µM*	-18%
